# Results filed as inconclusive are left out. The source made the active and inactive calls. Calls follow the shape of the dose curve; as a rule, active = well fitted cell-killing curve with a large enough effect in the repeat runs; inconclusive = weak or mixed curves, or effect the other way; inactive = flat fitted curve, though single readings scatter.
# Test: qHTS assay to identify small molecule antagonists of the estrogen receptor alpha (ER-alpha) signaling pathway using the BG1 cell line in the presence of 0.1 nM 17-beta-estradiol - cell viability counter screen (AID 1259241); also: nearly all actives have a fitted effect of over 40% in size
# Conditions: VM7Luc4E2 (BG1) viability, CellTiter-Fluor protease, 22 h, 0.1 nM estradiol agonist added; series mostly up to 92.4 µM
# Text: National Center for Advancing Translational Sciences [NCATS]
# NIH Chemical Genomics Center [NCGC]
# U.S. Environmental Protection Agency [EPA]
# National Institutes of Environmental Health Sciences [NIEHS]
# National Toxicology Program [NTP]
# U.S. Food and Drug Administration [FDA]
# Estrogen receptor (ER), a member of the nuclear hormone receptor plays an important role in development, metabolic homeostasis and reproduction. Two subtypes of ER, ER-alpha and ER-beta, have similar expression patterns with some uniqueness in both types. Endocrine disrupting chemicals (EDCs) and their interactions with steroid hormone receptors like ER causes disruption of normal endocrine function. Therefore, it is important to understand the effect of environmental chemicals in ER signaling pathway. For identifying ER antagonists, VM7Luc4E2 cell line was used to screen against Tox21 compound libraries.
# VM7Luc4E2 cell line (provided by Denison MS, University of California) endogenously express full-length ER-alpha and is stably transfected with a plasmid containing four estrogen responsive elements (ERE) upstream of a luciferase reporter gene. The current screening for identification of ER-alpha inhibitors against Tox21 compound libraries used lower concentration (0.1 nM) of 17beta-Estradiol as a stimulator. The cytotoxicity of the Tox21 compound libraries against VM7Luc4E2 cell line was tested by measuring live-cell protease activity using CellTiter-Fluor assay in the same wells.
# Tox21 Assay Protocol Summary:
# VM7Luc4E2 cells were cultured in phenol red free assay medium containing 10% charcoal stripped FBS for 5 days prior to the assay. The cells were dispensed at 4,000 cells/well in 4 uL of assay medium into white wall/solid-bottom 1536-well plates (Corning Life Sciences, Corning, NY) using a Multidrop Combi (ThermoFisher Scientific, Waltham, MA) dispenser. After the assay plates were incubated at 37C and 5% CO2 for 24 hr, 23 nL of compounds dissolved in DMSO, positive controls or DMSO only was transferred to the assay plates by a Pintool station (Kalypsys, San Diego, CA). The transfer of compounds was followed by the addition of 1 uL of 0.1 nM (final concentration) agonist (17beta-Estradiol)/assay medium using a Flying Reagent Dispenser (FRD, Aurora Discovery, San Diego, CA). The plates were incubated at 37C and 5% CO2 for 22 hr. For cytotoxicity assay, 1 uL of CellTiter-Fluor reagent (Promega Corporation, Madison, WI) was added to each well using the FRD and after 30 min incubation at 37C and 5% CO2, The fluorescence intensity was measured using ViewLux plate reader (PerkinElmer, Shelton, CT).
# % is scaled to controls: 0 for no effect and ±100 for the full control effect.
Compound,outcome,"activity change, negative = cytotoxicity"
CC(C)[N+](C)(CCC(C(N)=O)(c1ccccc1)c1ccccc1)C(C)C,inactive,
O=C(Cl)C(Cl)Cl,inactive,
NC1(c2ccccc2)CCCCC1,inactive,
O=C(NC(=O)c1c(F)cccc1F)Nc1cc(Cl)c(F)c(Cl)c1F,inactive,
CCC1(c2ccccc2)CCC(=O)NC1=O (stereo not given),inactive,
Cc1ccc2c(c1)C1CN(C)CCC1N2 (stereo not given),,-3.08% [at 19 µM] (inactive)
O=C(O)CBr,inactive,
O=C(Cl)c1ccccc1,inactive,
O=C(O)c1c(Cl)ccc2cc(Cl)cnc12,inactive,
C[C@@H](N)[C@@H](O)c1ccccc1,inactive,
CCC(=O)OC1(c2ccccc2)CCN(C)CC1,inactive,
CCC(CC)(CNC(=O)CCCO)c1cccc(OC)c1,inactive,
N=C(N)[Se],inactive,
CC(C)(C)C(=O)Cl,inactive,
N#CN,inactive,
CCNP(=S)(OC)O/C(C)=C/C(=O)OC(C)C (stereo not given),inactive,
CC(O)CCl (stereo not given),inactive,
O=C(Cl)OCc1ccccc1,inactive,
Brc1c(Br)c(Br)c(Br)c(Br)c1Br,,-4.2% [at 8.39 µM] (inactive)
Cn1c(CCCC(=O)O)nc2cc(N(CCCl)CCCl)ccc21,inactive,

Compound,outcome,"activity change, negative = cytotoxicity"
NC(=O)OCCCc1ccccc1,inactive,
O=P(O)(O)c1ccccc1,inactive,
BrCC1CO1 (stereo not given),inactive,
CCC(C)(C#N)N=NC(C)(C#N)CC (stereo not given),inactive,
CCc1ccc(C2CCNCC2)cc1,inactive,
C=CCCC#N,inactive,
Oc1ccc(Cc2ccc(O)cc2)cc1,inactive,
CCOC(=O)CC(SP(=S)(OC)OC)C(=O)OCC (stereo not given),inactive,
COc1cccc(C=O)c1,inactive,
N[C@@H](Cc1ccc(Oc2cc(I)c(O)c(I)c2)c(I)c1)C(=O)O,inactive,
ClCCCCCCCl,inactive,
CN(CCO)CCO,inactive,
CCC(C)C(C)(COC(N)=O)COC(N)=O (stereo not given),inactive,
O=[N+]([O-])c1cccc(CCl)c1,inactive,
CC(=O)OCC1=C(C(=O)O)N2C(=O)[C@@H](N)[C@H]2SC1,,4.49% [at 19 µM] (inactive)
ClC1=C(Cl)C2(Cl)C(CBr)CC1(Cl)C2(Cl)Cl (stereo not given),inactive,
CCOC(=O)CCl,inactive,
Cc1ccc(Cl)c(O)c1,inactive,
O=C1CCCCC1Cl (stereo not given),inactive,
O=c1[nH]c2ccccc2n1C1CCNCC1,inactive,
